Bioassay records (PubChem BioAssay)
An excerpt weighted towards active compounds, which were near 2.6% of everything screened.
hERG WT inh – qHTS for Inhibitors of KCHN2 3.1: Wildtype qHTS; Voltage-gated inwardly rectifying potassium channel KCNH2 (Homo sapiens), Q12809; U2OS, BacMam KCNH2, thallium flux FluxOr; stronger effect = lower value; activity change, % at 1.84 µM; 0.37% of 340,000 active; AID 720551, 2013;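 active = maximum activity change below -70%; inconclusive = maximum activity change between -70% and -50%; inactive = maximum activity change above -50%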; note: % is set by controls: 0 for no effect and ±100 for the full control effect
Target sequence (Q12809 whole entry, looked up): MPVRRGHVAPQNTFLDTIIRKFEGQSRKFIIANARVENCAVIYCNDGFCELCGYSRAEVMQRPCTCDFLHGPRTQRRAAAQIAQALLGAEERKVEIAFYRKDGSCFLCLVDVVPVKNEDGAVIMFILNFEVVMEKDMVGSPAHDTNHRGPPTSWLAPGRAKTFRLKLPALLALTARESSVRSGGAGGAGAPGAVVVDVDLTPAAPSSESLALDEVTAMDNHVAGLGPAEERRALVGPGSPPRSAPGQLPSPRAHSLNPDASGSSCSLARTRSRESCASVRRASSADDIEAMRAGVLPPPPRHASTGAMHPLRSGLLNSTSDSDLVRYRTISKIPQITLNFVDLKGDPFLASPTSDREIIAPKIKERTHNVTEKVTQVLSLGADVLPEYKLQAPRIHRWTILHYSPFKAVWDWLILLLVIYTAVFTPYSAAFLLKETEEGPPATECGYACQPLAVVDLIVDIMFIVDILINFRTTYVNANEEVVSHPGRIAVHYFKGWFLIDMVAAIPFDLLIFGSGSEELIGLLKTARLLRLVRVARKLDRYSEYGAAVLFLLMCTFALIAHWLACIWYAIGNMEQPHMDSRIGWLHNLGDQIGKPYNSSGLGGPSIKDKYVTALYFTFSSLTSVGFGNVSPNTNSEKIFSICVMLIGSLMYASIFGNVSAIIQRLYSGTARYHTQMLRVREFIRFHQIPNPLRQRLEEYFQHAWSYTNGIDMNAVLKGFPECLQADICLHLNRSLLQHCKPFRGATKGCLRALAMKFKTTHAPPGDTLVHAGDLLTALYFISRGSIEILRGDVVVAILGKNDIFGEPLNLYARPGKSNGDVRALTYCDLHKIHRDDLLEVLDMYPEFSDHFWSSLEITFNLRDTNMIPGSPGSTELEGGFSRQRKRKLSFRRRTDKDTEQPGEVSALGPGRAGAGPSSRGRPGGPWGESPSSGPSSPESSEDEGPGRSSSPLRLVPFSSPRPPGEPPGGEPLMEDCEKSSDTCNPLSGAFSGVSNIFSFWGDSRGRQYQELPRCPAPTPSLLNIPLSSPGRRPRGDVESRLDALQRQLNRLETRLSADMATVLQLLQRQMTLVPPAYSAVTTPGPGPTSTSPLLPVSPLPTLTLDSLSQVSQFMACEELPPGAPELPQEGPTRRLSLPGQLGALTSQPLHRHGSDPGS
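U2OS cells were transduced with wild-type KCNH2 virus (2.03 x 10^8 / mL) for 4 h at room temperature, then cultured overnight at 37 C. Thallium flux was read with FluxOr dye. Rate constants were normalized to DMSO controls.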
KCNH2 3.1 inh – qHTS for Inhibitors of KCHN2 3.1: Mutant qHTS | Potassium voltage-gated channel subfamily H member 2, brain isoform KCNH2 3.1 (human) | U2OS KCNH2 3.1, thallium flux FluxOr; stronger effect = lower value | activity change, % (tested at about 1.8 µM) | 0.95% of 340,000 active | AID 720553, 2013;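 active = maximum activity change below -70%; inconclusive = maximum activity change from -70% to -50%; inactive = maximum activity change above -50%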;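 note: thallium influx rate constant from kinetic fluorescence after stimulation buffer; % is set by controls: 0 for no effect and ±100 for the full control effect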
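Normalized rate constant (relative to positive and negative DMSO controls) derived from a 2 min kinetic fluorescence read after stimulation; U2OS cells expressing the 3.1 isoform via virus at 1.77 x 10^8 /mL.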
TRPV1 PAM – HTS Assay for Compounds that Act as Potentiators of the Vanilloid Receptor 1; TRPV1-expressing cells, Fluo-8 calcium influx, capsaicin EC20 potentiation; 0.02% of 320,000 active; potentiation, % at 8.33 µM; Transient receptor potential cation channel subfamily V member 1 (Homo sapiens), Q8NER1; in the data active = potentiation above about 80%; inconclusive = between about 30% and that limit; note: 0% is about no effect
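Fluo-8 calcium influx in TRPV1-expressing cells, kinetic read (ex 480/em 520 nm). Compound added and read 3 min for agonist activity, followed by capsaicin at EC20 final and 2 min further read for enhancement.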
ClpP mod – qHTS Assay for Activators of ClpP; ATP-dependent Clp protease proteolytic subunit (Bacillus subtilis (strain 168)), P80244; purified B. subtilis ClpP, FRET peptide cleavage, 20 min; Potency, µM (series often up to 57.5 µM), for the others: at the top dose activity change, negative = active; 1.9% of 340,000 active; AID 651965, 2013; active = well fitted falling curve with a large enough effect; inconclusive = small, poorly fitted or top-dose-only effect; inactive = no such curve, though single readings can be large or run the other way; note: potency is the fitted concentration of half-maximal effect; the source files actives as falling curves though it sought activators and does not explain the sign; nearly all actives have a fitted effect of over 65% in size
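Buffer: 100 mM Tris/HCl pH8, 100 mM KCl, 0.05% low protease BSA, 2.5% glycerol, 0.01% Tween-20. ClpP 10 microg/mL final; 20 min RT; delta FRET normalized to ADEP and DMSO controls.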
TRPV1 ag – HTS Assay for Compounds that Act as Agonists of the Vanilloid Receptor 1 | Transient receptor potential cation channel subfamily V member 1 (Homo sapiens), Q8NER1 | TRPV1-expressing cells, Fluo-8 calcium influx, agonist mode | activation, % at 8.33 µM | 0.19% of 320,000 active | AID 540275, 2011; in the data active = activation above about 80%; inconclusive = between about 30% and that limit; note: 0% is about no effect
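Cells expressing TRPV1 were dye-loaded with Fluo-8 and read kinetically: 10 s baseline, 3 min after compound (agonist portion), then 2 min after EC20 capsaicin (allosteric enhancer portion). Calcium-bound dye fluorescence at 480/520 nm.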
p53 reactivation – qHTS assay for re-activators of p53 using a Luc reporter; H1299 p53-A138V BP100-luciferase reporter, luminescence, 24 h; Potency, µM (doses to about 92.2 µM), for inactives: at the top dose activity change, positive = activation, most hits filed as activators; 0.063% of 320,000 active; active = well fitted activation curve with a large enough effect; inconclusive = small, poorly fitted or top-dose-only effect; inactive = no such curve, though single readings can be large or run the other way; note: potency is the fitted concentration of half-maximal effect; % of control where 0% means no effect; nearly all actives have a fitted effect of over 45% in size
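p53-null H1299 cells stably carrying temperature-sensitive p53-A138V and a BP100-luciferase reporter were pinned with compounds (4-point, 1:5 series) and held 24 hrs at 37 deg C. Luminescence was read 10 min after detection reagent.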
* marks the source's active call; other numbers are inactive results; ? = inconclusive; . = no result given.

SMILES	hERG WT inh	KCNH2 3.1 inh	TRPV1 PAM	ClpP mod	TRPV1 ag	p53 reactivation
Clc1ccc(CN2C3=NCCN3c3ccccc32)cc1Cl	36	-75*	-16	0%	-4	2%
COc1cccc(CNS(=O)(=O)c2ccc(-c3cc(C(F)(F)F)on3)s2)c1	.	.	.	1%	.	.
CCOCCCN1C(=O)CN(C2CCCCCC2)C(=O)C1c1ccc(OC(C)C)c(OC)c1 (configuration not stated)	.	.	.	0%	.	.
O=C(Nc1ccc(Oc2ccccc2)cc1)c1csc([C@H]2C[C@H](O)[C@@H](CO)O2)n1	.	.	.	-5%	.	.
COc1ccc(Nc2oc(-c3cccs3)nc2C#N)cc1	-1	.	11	14µM*	-2	7%
COc1cccc(C2CC(c3cccs3)=NN2C(=O)CSc2nc3ccccc3s2)c1OC (configuration not stated)	-2	10	1	28µM*	4	-10%
CCN(C(=O)COC(=O)c1ccccc1NCc1ccco1)c1c(N)n(Cc2ccccc2)c(=O)[nH]c1=O	-3	-8	.	4%	.	.
O=C(Cn1c(-c2ccccc2Cl)nc2ccccc21)Nc1cccc(Cl)c1	-2	-2	-7	1%	1	-4%
Cc1ccccc1Cc1c(C)nc2nc(SCC(=O)NCc3ccco3)nn2c1C	1	9	12	0%	-1	?
CCCCNc1nc2c(-c3cccc(Br)c3)nnn2c2ccccc12	.	.	.	-8%	.	.
Cc1cccc(CCNC(=O)CCc2c(C)nc3c(c(C)nn3-c3ccccc3)c2C)c1	.	.	.	32µM*	.	.
CCN(CCn1cccn1)C(=O)CCc1nnc(C2(c3ccc(Cl)cc3)CCC2)o1	-137*	-194*	-10	.	1	8%
COc1ccc(-n2c(SCC(=O)Nc3ccccc3)nnc2-c2ccoc2C)cc1	-9	-105*	.	-2%	.	.
CC(C)C[C@@H](CSc1ccc(Br)cc1)N1CCN(CCc2ccccc2)CCC1=O	.	.	13	1%	11	21%
O=C(Cn1c(-c2cccs2)cc2ccccc21)NCCCN1CCN(c2ccc(F)cc2)CC1	.	.	.	32µM*	.	.
Cc1ccc(Cl)cc1NC(=O)Cn1c(=O)n(CCCS(=O)(=O)C2CCCCC2)c(=O)c2ccccc21	.	.	.	-5%	.	.
COc1ccc(CNC(=O)CCc2nc3cccnc3n2Cc2ccc(OC)cc2)cc1	.	.	.	-6%	.	.
Cc1ccc2[nH]c3c(=O)n(Cc4ccncc4)cnc3c2c1	-22	8	3	14µM*	2	1%
CC1OC(C2CCCCC2)Cc2[nH]c(=S)[nH]c(=O)c21 (configuration not stated)	.	.	.	-2%	.	.
Cc1cc(C)n2nc(C)c(Br)c2n1	5	17	4	.	2	-1%
CN(C)c1ccc(C(CNS(=O)(=O)c2ccc(F)cc2)c2c[nH]c3ccccc23)cc1 (configuration not stated)	-1	5	7	-4%	2	?
N#Cc1c(-c2ccc3c(c2)OCO3)csc1N	-2	-2	-14	-3%	-12	-1%
O=C1/C(=C/c2ccc([N+](=O)[O-])cc2)CCc2ccccc21	.	.	3	.	6	11µM*
CCCN1CCCc2cc(CN(CCCN3CCOCC3)C(=O)Nc3ccc(Cl)c(Cl)c3)ccc21	.	.	.	-6%	.	.
COc1ccccc1CC(=O)NC1CC(C)(C)NC(C)(C)C1	2	-2	4	28µM*	-10	?
